TDP1 cell CPT – DT40-hTDP1 cell growth loss with CPT | Potency, µM (doses to about 46.2 µM), without a hit: at the top dose activity change, negative = growth inhibition, usual class: inhibitors | AID 686979 | chicken DT40 Tdp1-/-;hTDP1 cells + 20 nM CPT, ATP luminescence, 48 h | 420,000 tested, 12% active; also: potency is read from the fitted curve at half-maximal effect; % is scaled to controls: 0 for no effect and ±100 for the full control effect; nearly all actives have a fitted effect of over 55% in size
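Cell growth measured by CellTiter-Glo luminescence after a minimum 48 h, 37 C compound exposure with 20 nM CPT in Tdp1-knockout DT40 cells stably expressing hTDP1, seeded 400/well; qHTS titration format.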
IL-1B inflam inh – inhibitors of inflammasome signaling (IL-1 beta secretion). AID 743279. 360,000 tested, 4.7% active. activity change, % at 57.5 µM. THP-1 LPS/ATP IL-1B secretion, AlphaLISA, 16 h; active compounds read low; in the data active = activity change below about -50%; inconclusive = mostly about -30% to -49%; also: % is scaled to controls: 0 for no effect and ±100 for the full control effect
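Secreted IL-1B measured by AlphaLISA bead assay after 16 h compound exposure of THP-1 cells; compounds (final up to 57.5 uM) added 1 h before LPS (250 ng/mL) and ATP (1.25 mM) stimulation; lower signal means less secretion.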
S-ASM inh – blocks human secretory acid sphingomyelinase. 340,000 tested, 0.006% active. placental ASM, HMU-PC fluorogenic substrate, 60 min. Potency, µM (titrated, usually from 57.5 µM), without a hit: at the highest dose activity change, negative = inhibition, usual class: inhibitors; also: potency is read from the fitted curve at half-maximal effect
Target sequence (P17405 47-631 limits assumed): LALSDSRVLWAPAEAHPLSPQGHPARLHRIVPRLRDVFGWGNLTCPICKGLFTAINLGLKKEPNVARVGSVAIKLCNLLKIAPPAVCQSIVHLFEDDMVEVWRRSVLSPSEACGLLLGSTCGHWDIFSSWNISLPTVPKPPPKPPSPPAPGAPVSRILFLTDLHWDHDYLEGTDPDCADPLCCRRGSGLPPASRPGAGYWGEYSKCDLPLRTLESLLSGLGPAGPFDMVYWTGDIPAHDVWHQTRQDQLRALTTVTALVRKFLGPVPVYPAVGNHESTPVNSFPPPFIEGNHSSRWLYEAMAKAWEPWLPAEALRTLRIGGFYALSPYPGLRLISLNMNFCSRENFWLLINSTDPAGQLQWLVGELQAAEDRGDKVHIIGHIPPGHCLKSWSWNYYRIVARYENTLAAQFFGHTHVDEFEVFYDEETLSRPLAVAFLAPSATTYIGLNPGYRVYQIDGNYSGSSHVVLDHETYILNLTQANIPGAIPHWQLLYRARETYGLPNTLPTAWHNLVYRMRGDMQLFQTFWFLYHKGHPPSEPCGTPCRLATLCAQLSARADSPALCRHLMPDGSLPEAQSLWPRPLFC
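Fluorogenic HMU-PC substrate (9 uM final) is turned over by placental ASM in 60 min at 37 C after a 10 min compound preincubation. Reaction ended by alkaline stop (pH 10), with fluorescence read at 386/447 nm.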
DT40 TDP1 no CPT – qHTS for Inhibitors of human tyrosyl-DNA phosphodiesterase 1 (TDP1): qHTS in cells in absence of CPT; DT40 Tdp1-/- hTDP1 cells, no CPT, ATP luminescence, 48 h; Potency, µM (top dose mostly 46.2 µM), inactives show at the highest dose activity change, negative = growth inhibition, most hits filed as inhibitors; 420,000 tested, 15% active; AID 686978, 2013; also: potency is read from the fitted curve at half-maximal effect; % is scaled to controls: 0 for no effect and ±100 for the full control effect; nearly all actives have a fitted effect of over 55% in size
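DT40 Tdp1-/-;hTDP1 cells, no CPT (DMSO vehicle only), 400 cells/well; compounds pin-transferred; ≥48 hr, 37 °C; CellTiter-Glo 30 min RT dark, luminescence read.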
HepG2 tox – kills HepG2 cells in TGF-b inhibitor counter-screen. HepG2 CAGA-GFP viability, ATP luminescence, 18 h. Potency, µM (highest dose often 46.1 µM), inactives show at the top dose activity change, negative = cytotoxicity, actives largely listed as cytotoxic. 410,000 tested, 0.76% active. AID 588856; also: potency is read from the fitted curve at half-maximal effect
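CellTiter-Glo luminescence gave cytotoxicity after 18 hours at 37 degrees C. The cells were HepG2 CAGA-GFP in 1% FBS DMEM, stimulated with 500 pg/mL TGF-beta after compound addition. %Activity was normalised to no-cell wells (complete cell-killing) and DMSO (no toxicity), and curves were fitted and classified.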
TGFb inhibitor – TGF-b pathway inhibition; HepG2 CAGA-GFP TGF-b/SMAD3 reporter, GFP fluorescence, 18 h; TGF-beta stimulated, 500 pg/mL final; Potency, µM (doses to about 46.1 µM), for inactives: at the top dose activity, negative = inhibition, actives largely listed as inhibitors; 410,000 tested, 1.2% active; AID 588855; also: potency is read from the fitted curve at half-maximal effect; % is scaled to controls: 0 for no effect and ±100 for the full control effect; nearly all actives have a fitted effect of over 65% in size
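Inhibition was scored as loss of TGF-beta-induced (500 pg/mL final, 18 hours, 37 degrees C) GFP in HEPG2 cells carrying a CAGA-GFP reporter, in DMEM with 1% FBS. Well GFP was summed per cell; Activity was normalised to unstimulated and stimulated DMSO wells, then concentration-response fitting.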
* hit, by the source's call; i = inactive; ? = inconclusive; · = not tested or not shown. The list is not random: actives were taken first. Their share in the collection is about 19%. Unless noted, calls follow the shape of the dose curve; as a rule, active = well fitted curve in the direction sought with a large enough effect; inconclusive = small, poorly fitted or top-dose-only effect, or another doubt; inactive = no such curve, though single readings can be large; an effect the other way counts as inactive or inconclusive.

SMILES	TDP1 cell CPT	IL-1B inflam inh	S-ASM inh	DT40 TDP1 no CPT	HepG2 tox	TGFb inhibitor
CN1CCC(Oc2ccc(Sc3ccccc3)cc2)CC1	?	-55*	-1%	23µM*	-20%	-6%
CSCCC(NS(=O)(=O)c1ccc2c(c1)oc(=O)n2C)C(=O)NCc1cccs1 (stereo not drawn)	0%	20	5%	-22%	-3%	-12%
CC(C)C(NC(=O)c1cccc(S(=O)(=O)N2CCOCC2)c1)C(=O)NCc1ccc(Cl)cc1 (stereo not drawn)	?	-23	2%	?	2%	?
CC(C)(C)NC(=O)NC(=O)CN1C(=O)NC(C)(c2ccccc2)C1=O (stereo not drawn)	-24%	13	1%	?	3%	1%
Cn1c2ccccc2c(=O)c2ccc(F)cc21	?	-51*	i	?	2%	0%
O=C(c1ccncc1)c1ccc(N2CCN(C3CC(=O)N(Cc4cccs4)C3=O)CC2)cc1 (stereo not drawn)	16µM*	-3	-2%	23µM*	-47%	?
CCn1c(=NC(=O)CN2C(=O)CCC2=O)sc2c(OC)ccc(OC)c21	?	-20	-3%	?	-2%	3%
CC(=C/C(=O)O)/C=C/c1ccc([N+](=O)[O-])cc1	-5%	-2	-1%	-18%	29%	28%
CCc1ccccc1Nc1nn2c(=O)c3ccc(C(=O)NCCCOC(C)C)cc3nc2s1	?	·	·	?	-4%	0%
Cc1ccc(C(=O)NNC(=O)c2ccncc2)cc1S(=O)(=O)N1CCOCC1	-14%	5	-6%	25%	2%	-35%
NC(=O)COc1ccc(/C=N/NS(=O)(=O)c2ccccc2)cc1	1%	14	4%	7%	1%	15%
Cc1cc(N=Cc2c(O)n(-c3cccc(Cl)c3)c(=O)c3ccccc23)no1	12µM*	0	1%	21µM*	-11%	-7%
Cc1cc(/C=C(\C#N)C(=O)O)c(C)n1C1CC1	-11%	-5	3%	-16%	-19%	?
CCOC(=O)c1c(CSc2nc(C)cc(C)c2C#N)n(C)c2cc(Br)c(OC(C)=O)cc12	?	58	2%	26µM*	14%	10%
COc1ccc(-c2noc(CCC(=O)N3CCN(c4cccc(OC)c4)CC3)n2)cc1	?	-18	-11%	16µM*	-24%	-5%
CC1(NC(=O)CCc2ccccc2)CCN(CCCc2ccccc2)C1=O (stereo not drawn)	15µM*	24	5%	?	-18%	-15%
COc1ccc(/C=N/NC(=O)c2ccc(OC)c(OC)c2)cc1COc1c(F)c(F)c(F)c(F)c1F	16µM*	32	-14%	?	-27%	0%
COc1cccc(CN2CCN(Cc3cc(OC)c(OC)cc3[N+](=O)[O-])CC2)c1	?	7	3%	16µM*	-4%	1%
Cc1ccc(C(=O)NCC(c2ccco2)S(=O)(=O)c2ccc(Cl)cc2)cc1C (stereo not drawn)	16µM*	·	·	21µM*	-23%	?
O=C(Nc1ccc(Cl)cc1F)c1cc(S(=O)(=O)NC2CCCCCC2)ccc1F	21µM*	·	·	?	-61%	?
Cc1cc(C(=O)CSc2nnc(C3COc4ccccc4O3)n2C)c(C)n1-c1ccc(F)cc1 (stereo not drawn)	?	-2	-4%	?	-19%	-11%
O=c1cc(C(F)(F)F)[nH]c(=S)n1-c1ccccc1	2%	-3	0%	0%	2%	-2%
CC1=CCC2C(=O)N(c3cccc(C(=O)Nc4ccccc4Cl)c3)C(=O)C2C1 (stereo not drawn)	-12%	18	2%	-29%	3%	-3%
CCOC(=O)CC1=C(C(=O)OCC)C(c2cccnc2)C(C#N)=C(N)O1 (stereo not drawn)	-1%	-13	4%	1%	-2%	2%
CC(C)CCNC(=O)CNC(=S)N(Cc1ccccc1)Cc1cccnc1	-4%	2	2%	?	12%	8%
COCCN1CSC(=S)N(Cc2ccco2)C1	21µM*	-2	-1%	4.6µM*	-18%	-2%
